# Most compounds without a hit are left out; they make up all but 3% or so of the library.
# Tb PYK inh: qHTS of Trypanosoma Brucei Inhibitors. pyruvate kinase (Trypanosoma brucei), Q57TT1. TbPYK enzyme, Kinase-Glo Plus ATP luminescence, 45 min. Potency, µM (titrated, usually from 76.8 µM), for inactives: at the top dose activity, negative = inhibition, actives largely listed as inhibitors. hit rate 0.12% among 410,000. AID 624173, 2012; also: nearly all actives have a fitted effect of over 50% in size
#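 Luminescent Kinase-Glo Plus end-point after 45 min room-temperature reaction of T. brucei pyruvate kinase started with 130 uM ADP (final). Buffer TEA 50 mM pH 7.2 with KCl, MgCl2, BSA, Tween-20; titration-based qHTS with fitted concentration-effect curves.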
# Sm TGR inh: qHTS Assay for the Inhibitors of Schistosoma Mansoni Peroxiredoxins; purified TGR, DTNB reduction, TNB absorbance 405 nm; Potency, µM (doses to about 114 µM), for the others: top-dose activity change, negative = inhibition, most hits filed as inhibitors; hit rate 3% among 360,000; AID 485364, 2010; also: nearly all actives have a fitted effect of over 60% in size
#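 Kinetic colorimetric format: TGR-catalysed, NADPH-driven DTNB reduction monitored via TNB absorbance. Enzyme dispensed at 20 nM; compound exposure 15 min at room temperature before reaction start.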
# RE007 growth inh: qHTS Assay for Inhibitors of the HIV-1 protein Vpr; AID 651644, 2012; hit rate 0.21% among 360,000; Potency, µM (titrated, usually from 92.2 µM), for the others: top-dose activity change, negative = less growth, most hits filed as inhibitors; S. pombe RE007 Vpr strain, BacTiter-Glo ATP luminescence, 24 h; active = well fitted falling curve with a large enough effect; inconclusive = small, poorly fitted or top-dose-only effect; inactive = no such curve, though single readings can be large or run the other way; also: nearly all actives have a fitted effect of over 50% in size
#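 Fission yeast RE007 carrying one integrated HIV-1 vpr copy, seeded at OD 0.01 in PMG+AL medium with 23 nL pinned compound. Grown 24 h at 30 degrees; viability read by BacTiter-Glo luminescence after 5 min.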
# LmPK inhibitor: qHTS Assay for Inhibitors of Leishmania Mexicana Pyruvate Kinase (LmPK). purified LmPK, Kinase-Glo ATP luminescence, 1 h. Potency, µM (doses to about 57.5 µM), inactives show at the highest dose activity change, negative = inhibition, usual class: inhibitors. hit rate 0.37% among 290,000
# Target sequence (Q27686 whole entry, looked up): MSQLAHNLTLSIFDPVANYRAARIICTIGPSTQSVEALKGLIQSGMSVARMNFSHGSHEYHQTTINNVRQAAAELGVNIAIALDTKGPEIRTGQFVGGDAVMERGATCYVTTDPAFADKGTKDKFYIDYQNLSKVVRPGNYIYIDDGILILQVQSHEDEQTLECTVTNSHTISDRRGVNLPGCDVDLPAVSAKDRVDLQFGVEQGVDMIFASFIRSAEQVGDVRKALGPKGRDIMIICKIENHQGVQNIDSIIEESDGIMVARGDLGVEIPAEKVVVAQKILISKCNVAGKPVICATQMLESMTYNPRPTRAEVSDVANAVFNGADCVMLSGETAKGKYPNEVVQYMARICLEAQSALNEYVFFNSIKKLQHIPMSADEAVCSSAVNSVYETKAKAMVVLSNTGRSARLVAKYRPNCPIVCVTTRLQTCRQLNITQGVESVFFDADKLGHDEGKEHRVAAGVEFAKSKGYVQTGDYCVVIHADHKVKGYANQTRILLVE
#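 Pyruvate kinase activity monitored as ATP production (luciferase luminescence). Conditions: 0.1 nM enzyme, 0.5 mM PEP, 0.1 mM ADP, 1 h, RT; normalized against uninhibited and no-enzyme wells.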
# Starred values were filed as active, the others as inactive; ? = inconclusive; / = no result given; [ ] = remark or other dose. Unless noted, calls follow the shape of the dose curve; as a rule, active = well fitted curve in the direction sought with a large enough effect; inconclusive = small, poorly fitted or top-dose-only effect, or another doubt; inactive = no such curve, though single readings can be large; an effect the other way counts as inactive or inconclusive. % is scaled to controls: 0 for no effect and ±100 for the full control effect; potency is read from the fitted curve at half-maximal effect.
SMILES,Tb PYK inh,Sm TGR inh,RE007 growth inh,LmPK inhibitor
COc1ccc(-c2oc3ncn4nc(-c5ccccc5O)nc4c3c2-c2ccc(OC)cc2)cc1,1.6%,-3.8%,/,/
CC1(C)S[C@@H]2[C@H](NC(=O)C(C(=O)Oc3ccc4c(c3)CCC4)c3ccccc3)C(=O)N2[C@H]1C(=O)O (some centres not stated),0.6%,/,/,/
CN(C)c1ccc(CN(C(=O)c2cccs2)C2CCS(=O)(=O)C2)cc1 (configuration not stated),-0.8%,-0.6%,4.0%,2.8%
CCOC(=O)C1=C(C)N(c2ccc(OCC)cc2)C(=O)/C1=C\c1ccco1,2.7%,17.8µM*,11.6%,9.9%
COc1ccc(-c2ccc(CCC(=O)O)n2-c2ccccc2OC)cc1,-25.5%,11.2µM*,8.6%,-4.4%
C/C(=N\NC(=O)c1ccccn1)c1ccc(C(=O)O)s1,/,/,/,15.8µM*
CCOc1ccc2nc(-c3ccccc3)[nH]c2c1,-0.9%,8.2%,-27.5%,?
C=CCn1c(NC(=O)c2ccco2)c(S(=O)(=O)c2ccccc2)c2nc3ccccc3nc21,/,44.7µM*,/,5.6%
Cc1ccc(S(=O)(=O)N/N=C/c2cc(Br)c(C)o2)cc1,1.9%,0.1µM*,-24.3%,-2.1%
CCOC(=O)C1CCN(C(=O)CSCc2nc(-c3ccc(OCC)cc3)oc2C)CC1,0.5%,-17.5%,6.7%,0.4%
O=C1CC(c2ccco2)Cc2nc(N3CCc4ccccc4C3)ncc21 (configuration not stated),1.8%,31.6µM*,-7.8%,0.5%
COc1ccc(OCCOc2cccc(C=C3C(=O)NC(=O)NC3=O)c2)cc1,/,11.2µM*,/,-1.6%
Cc1cccc(N=Cc2[nH]c3ccc(Br)c(Cl)c3c2O)c1,-9.5%,?,-19.0%,-4.6%
Cc1oc(-c2ccc3ccccc3c2)nc1CN(C)C(C)c1ccncn1 (configuration not stated),-4.7%,50.1µM*,-1.0%,16.4%
COc1ccc(C(=O)NCC(=O)Nc2cccc(S(=O)(=O)NCc3ccco3)c2)cc1OC,-0.3%,44.7µM*,11.5%,1.4%
N#Cc1ccc(NC(=S)Nc2ccccc2)cc1,-3.3%,44.7µM*,-4.3%,3.3%
Cc1ccc(/C=N/n2c(-c3ccc(Cl)cc3)n[nH]c2=S)o1,?,-7.3%,21.2%,-6.6%
CCn1c(C)c(C)c2cc(C(=O)NCC(C)c3ccccc3)ccc21 (configuration not stated),13.3%[15.4 µM],19.3%,/,/
O=C(Nc1ccc2c(c1)OCCO2)c1ccco1,-3.7%,-1.0%,-1.9%,25.1µM*
COc1ccc(NC(=O)CC2C(=O)N(c3cccc(OC)c3)C(=O)N2Cc2ccc3c(c2)OCO3)cc1 (configuration not stated),-1.6%,-6.3%,/,/
C=CCn1c(-c2cccn(Cc3cccc(Cl)c3)c2=O)n[nH]c1=S,8.91µM*,10.9%,8.9%,-0.7%
Cc1cn2c(=O)c(S(=O)(=O)NCc3ccc(F)cc3)c(C)nc2s1,1.9%,4.6%,/,/
Cc1cccc(-n2c(-c3csc(C)c3C)n[nH]c2=S)c1,?,1.2%,/,11.2µM*
CN1C(=O)/C(=C\c2ccc(Br)s2)C(=O)NC1=S,-2.6%,3.16µM*,-9.0%,-10.0%
C[C@H]1Cc2c(COc3ccccc3)nc3c(c2CO1)CN(C(=O)C1CCCCC1)CC3,/,/,/,-4.9%[11.5 µM]
SMILES,Tb PYK inh,Sm TGR inh,RE007 growth inh,LmPK inhibitor
COCCCNC(=O)CSc1nc2cc3c(cc2c(=O)n1CCCC(=O)NCc1ccc2c(c1)OCO2)OCO3,0.0%,3.1%,/,/
Fc1ccccc1N1CCN(c2ncnc3onc(-c4ccc(Cl)cc4)c23)CC1,-9.8%,-0.2%,/,/
OCCN(CC#CC(O)(c1ccccc1)c1ccccc1)CCO,-12.3%,39.8µM*,2.3%,-1.4%
O=C(NC1CCCC1)C1c2ccccc2OCC(=O)N1Cc1cccnc1 (configuration not stated),-11.5%,/,16.7%,/
COCCn1c(C)cc(O)c(C(c2ccccc2Cl)N2CCN(c3ccccc3)CC2)c1=O (configuration not stated),-4.6%,3.16µM*,/,/
Cn1nnnc1Sc1ncnc2scc(-c3ccc(-c4ccccc4)cc3)c12,1.7%,/,/,/
COc1cccc(OCc2nc3ccccc3[nH]2)c1,-2.3%,-9.6%,0.2%,-12.2%
N/C(=N\OC(=O)C1CCCCC1)c1ccccn1,-27.0%,-21.5%,-27.5%,14.1µM*
COc1ccccc1NCc1cccn1-c1nnc(N2CCOCC2)s1,-0.5%,-7.6%,/,/
O=C(Nc1cccc(NC(=O)c2ccco2)c1)c1ccc2c(c1)OCCO2,-5.6%,/,2.2%,-20.7%
C/C=C/C=C/C(=O)Nc1nccs1,-16.4%,35.5µM*,-7.3%,-1.0%
CCCCCCOc1ccc(N2C(=O)CC(N3CCC(C(=O)OCC)CC3)C2=O)cc1 (configuration not stated),-4.0%,3.7%,4.8%,3.5%
CCOC(=O)C1CCN(C(c2cccc(F)c2)c2c(O)cc(C)n(CCOC)c2=O)CC1 (configuration not stated),2.7%,17.8µM*,/,/
Cc1oc(-c2ccccc2Cl)nc1CS(=O)(=O)CC(=O)NCc1ccc(F)cc1,-2.1%,44.7µM*,/,/
COc1ccc(/C(C)=N/Nc2nc(C)c(C(C)=O)s2)cc1,-0.8%,-5.7%,7.7%,0.2%
CC(C)OC(=O)c1c(NC(=O)c2cc3nc(-c4ccccc4)cc(C(F)(F)F)n3n2)sc2c1CCCC2,1.7%,-7.5%,/,/
Cc1cccc(-n2c(-c3ccco3)n[nH]c2=S)c1,?,0.4%,-0.2%,17.8µM*
CC1=C(C)C(=O)C(CCCCC#CCCCC#CCO)=C(C)C1=O,-4.3%,8.91µM*,-6.8%,4.3%
Cc1ccc(-c2ccc(CCC(=O)O)o2)cc1,?,12.6µM*,-14.2%,-4.3%
CCOC(=O)c1ccc(NC(=O)Cn2cc(C(=O)c3ccc(Cl)cc3)c(=O)c3ccc(C)nc32)cc1,-2.1%,16.0%,/,/
COc1ccc(S(=O)(=O)c2cn(CC(=O)Nc3cc(C)ccc3C)c3ccccc3c2=O)cc1,-1.8%,-1.1%,/,/
C=CCN1C(=O)N/C(=C/c2ccc(C)o2)C1=O,?,31.6µM*,?,3.4%

# Screens deposited in PubChem by National Center for Advancing Translational Sciences (NCATS).
